This passage reports outcome and AC50 results from PubChem BioAssay (EPA / NIEHS).

Values joined by “and” are separate entries in the source; they are usually repeats but may differ in a detail not shown here. Identical values can stand only once. Inconclusive results are not listed. More than one record can exist for a structure, and the calls need not agree. Active and inactive are the calls of the source. Rule for the calls, unless noted: active = hit-call score of the fitted dose curve at least 0.9, where 1 is the maximum; inactive = score below 0.9.

Assay [1] can be described thus: CCTE_Shafer_MEA_dev_spike_duration_mean: CCTE's Neural Network Formation Assay for Mean Spike Duration, Shafer Lab (AID 2284051).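 For AC50: potency for a decrease in mean network spike duration versus DMSO.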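 Note: mean network spike duration pooled as area under curve over DIV 5 to 12 recordings.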 The essentials: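 With DMSO as baseline, loss of mean network spike duration was scored from extracellular recordings of rat cortical neurons on MEA plates. Exposure spanned plating to DIV 12; the four recording days were collapsed into one AUC value.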

Assay [2] in a line: CCTE_Shafer_MEA_dev_network_spike_duration_std: CCTE's Neural Network Formation Assay for Standard Deviation of Network Spike Duration, Shafer Lab (AID 2284052).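 Note: area under curve of spike duration SD across recording days 5 to 12; hits are decreases in network spike duration SD versus DMSO vehicle.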 The procedure, abridged:
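Developing networks of rat cortical neurons were exposed over twelve days in vitro on 48-well MEA plates. Trapezoidal AUC of recordings (DIV 5–12) was analysed for signal loss relative to DMSO vehicle.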

Assay [3] in a line: CCTE_Shafer_MEA_dev_per_network_spike_spike_number_mean: CCTE's Neural Network Formation Assay for Mean Number of Spikes in a Network Spike, Shafer Lab (AID 2284053). The essentials: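 First, rat cortical cells (1.5 x 10^5/well) were seeded onto MEA wells; second, dosing began at plating and was refreshed on DIV 5 and 9; finally, network-spike spike counts across DIV 5–12 were summarized as AUC.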

Assay [4] can be described thus: CCTE_Shafer_MEA_dev_per_network_spike_spike_percent: CCTE's Neural Network Formation Assay for Percent of Spikes in a Network Spike, Shafer Lab (AID 2284054). The essentials: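 Developing networks of rat cortical neurons are dosed at day 0 and recorded extracellularly four times up to day 12. The endpoint is the area under the curve of percent spikes in network spikes, fitted in the negative direction relative to DMSO.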

Assay [5] in a line: CCTE_Shafer_MEA_dev_LDH: CCTE's Lactate Dehydrogenase Assay for Cytotoxicity in the Neural Network Formation Assay, Shafer Lab (AID 2284068; active = hit-call score of the fitted dose curve at least 0.9, where 1 is the maximum;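 note: exposure for twelve days from plating with re-dosing on DIV 5 and 9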). The essentials: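 Developing rat cortical networks on MEA plates are exposed to compound for 12 days from plating. LDH activity is measured spectrophotometrically, with DMSO as baseline.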
Assay [6] can be described thus: CCTE_Shafer_MEA_dev_AB: CCTE's Alamar Blue Assay for Cytotoxicity in the Neural Network Formation Assay, Shafer Lab (AID 2284083; active = hit-call score of the fitted dose curve at least 0.9, where 1 is the maximum;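 note: resazurin reduction fluorescence as viability of cultured neurons; twelve days of exposure from plating with re-dosing on DIV 5 and 9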). The essentials: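 Cytotoxicity companion to the developmental MEA: primary rat cortical neurons, 12-day exposure starting day 0, compound refreshed DIV 5 and 9; resazurin fluorescence, fitted against DMSO vehicle.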
(Resazurin is reduced to fluorescent resorufin, in cell work by metabolically active cells.)

Assay [7] can be described thus: CCTE_Shafer_MEA_acute_AB: CCTE's Alamar Blue Assay for Cytotoxicity in the Neural Acute Assay, Shafer Lab (AID 2284069; active = hit-call score of the fitted dose curve at least 0.9, where 1 is the maximum;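 note: active compounds lower the viability signal compared with DMSO wells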). The procedure, abridged:
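Cytotoxicity endpoint for acute MEA exposures of primary rat cortical neurons on day 13 or 15. Resazurin reduction is read fluorescently at 544/590 nm, with DMSO as the negative-control baseline.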

The next assay deals with DIO3 (gene 1735). Nature of the assay: CCTE_GLTED_hDIO3: CCTE's human Deiodinase 3 (DIO3) Inhibition Assay, Great Lakes Toxicology and Ecology Division (GLTED) Lab (AID 2284055; active = hit-call score of the fitted dose curve at least 0.9, where 1 is the maximum;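 for AC50: potency is for inhibition seen as loss of released iodide signal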). As for the experimental part: CCTE_GLTED_hDIO3 is a cell-free, single-readout assay designed to test the inhibitory activity of chemicals toward human iodothyronine Deiodinase type 3 (DIO3) enzyme. Enzyme is incubated in presence of test chemical for 3 hours during which uninhibited enzyme liberates free iodide from substrate. Free iodide is measured in a second step using the Sandell-Kolthoff method.CCTE_GLTED_hDIO3 is the assay component measured from the CCTE_GLTED_hDIO3 assay. It is designed to make measurements of enzyme activity, a form of enzyme reporter, as detected with absorbance signals by spectrophotometry.Data from the assay component CCTE_GLTED_hDIO3 was analyzed into 1 assay endpoint. This assay endpoint, CCTE_GLTED_hDIO3, was analyzed in the positive analysis fitting direction relative to DMSO as the negative control and baseline of activity. Using a type of enzyme reporter, loss-of-signal activity can be used to understand changes in the enzymatic activity as they relate to the gene DIO3. Furthermore, this assay endpoint can be referred to as a primary readout, because the performed assay has only produced 1 assay endpoint. To generalize the intended target to other relatable targets, this assay endpoint is annotated to the 'deiodinase' intended target family, where the subfamily is 'deiodinase Type 3'.
[…] assay, developed at Great Lakes Toxicology and Ecology Division (GLTED) within the EPA's Center for Computational Toxicology and Exposure (CCTE), is designed to test the chemicals' ability to inhibit DIO3. Assay uses human deiodinase type 3 (DIO3) enzyme produced with adenovirus expression system. Assay is based on iodide release measured by the Sandell-Kolthoff method and is run in 96-well plate format with assay plates run in triplicate (n=3). The method used for the deiodinase assay was largely based on Renko et al. (2012, 2015). These works describe the utilization of the SK reaction to measure deiodinase-liberated iodide in a 96-well-plate format. The SK reaction is based on the reduction of the yellow-colored cerium IV to the non-colored cerium III by arsenic, with the rate of this reaction increased in the presence of iodide in a concentration-dependent manner (Sandell and Kolthoff, 1937). Iodinated test chemicals can interfere as competitive inhibitors, or if the stock chemical has contaminating free-iodide present. Other chemicals, e.g.: nitrite, iron, and thiocyanate can interfere with the Sandell-Kolthoff reaction (see Sandell and Kolthoff, 1937).

A short description of assay [8]: UKN5_HCS_SBAD2_cell_viability: Viability Assessment in the University of Konstanz (UKN) Leist Lab Neurite Outgrowth Assay in human iPSC-derived immature Dorsal Root Ganglia Neurons (UKN5) (AID 2284056). The procedure, abridged: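 iPSC-derived immature peripheral neurons (SBAD2) seeded on Matrigel with CHIR99021, SU5402 and DAPT, dosed 1 h later for 24 h. Viability from Hoechst H-33342 and calcein-AM live staining, high-content imaging; bidirectional fit versus DMSO.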

The nature of assay [9]: UKN5_HCS_SBAD2_neurite_outgrowth: University of Konstanz (UKN) Leist Lab Neurite Outgrowth Assay in human iPSC-derived immature Dorsal Root Ganglia Neurons (UKN5) (AID 2284070). Particulars: actives raise or lower the signal. The procedure, abridged: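 Neurite outgrowth is quantified as calcein-AM-labelled neurite area in human iPSC-derived peripheral neurons treated for 24 h, starting 1 h after plating in medium with CHIR99021 (1.5 uM), SU5402 (5 uM) and DAPT (5 uM).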

As for `CN1COCN(Cc2cnc(Cl)s2)C1=N[N+](=O)[O-]`, the call in [1], in assay [2], in [3], in [4] and in assay [5] was inactive.

For orientation: AC50 means the concentration giving half of the maximal activity seen. For the molecule `CCOP(=O)(SC(C)CC)N1CCSC1=O` (stereo unspecified), the result in assay [1], in assay [2], in assay [3] and in [4] was inactive. In [5], the AC50 is 50 µM (active).

As for `CCOP(=S)(OCC)OC(Cl)C(Cl)(Cl)Cl` (stereo unspecified), the AC50 is 50 µM (active) and 23.4 µM (active) in [1]; 13.9 µM (active) in assay [2]; 50 µM (active) and 17.4 µM (active) in assay [3]; 26.7 µM (active) and 18.6 µM (active) in [4]; 31 µM (active) and 21.4 µM (active) in assay [5]; 30.7 µM (active) and 17.8 µM (active) in assay [6]. In addition, the result in [2] was inactive.

With `CC(C)N(C(=O)SCC(Cl)=C(Cl)Cl)C(C)C`, the AC50 in assay [1] was 27.3 µM (active); in assay [3], 15 µM (active); in assay [4], 15 µM (active); in [5], 10.7 µM (active); in assay [6] it was 21.8 µM (active). For the same molecule, the outcome in [2] and in assay [7] was inactive.

Take `CCOP(=S)(OCC)Oc1cc(C)nc(C(C)C)n1`: the outcome in assay [1], in [2], in [3], in [4] and in assay [6] was inactive. The AC50 was 16.1 µM (active) in assay [3], 77 µM (active) in assay [4], 50 µM (active) in [5] and 50 µM (active) in assay [6].

Regarding `CON=C(C(=O)OC)c1ccccc1CON=C(C)c1cccc(C(F)(F)F)c1`, the AC50 in assay [1] is 603 nM (active) and 625 nM (active); in assay [2], 642 nM (active) and 886 nM (active); in [3] it was 697 nM (active) and 542 nM (active); in assay [4] it was 981 nM (active) and 686 nM (active); in [5] it was 326 nM (active) and 299 nM (active); in [6] it was 1.26 µM (active) and 437 nM (active). Moreover, the result in assay [7] was inactive.

In the case of `CC1=NNC(=O)N(/N=C/c2cccnc2)C1`, the molecule was called inactive in assay [1], in assay [2], in assay [3], in [4], in assay [5] and in assay [7]. The result in [6] was inactive.

Take `O=[N+]([O-])c1cc(C(F)(F)F)c(Cl)c([N+](=O)[O-])c1Nc1ncc(C(F)(F)F)cc1Cl`: the AC50 in [1] is 0.734 µM (active); in [2], 0.291 µM (active); in assay [3], 0.771 µM (active); in assay [4], 0.742 µM (active); in the assay with DIO3 (gene 1735), 2.04 µM (active); in assay [5], 0.871 µM (active). For the same molecule, the half-maximal activity concentration (AC50) in [6] was 1.01 µM (active). In addition, in assay [7], the outcome was inactive.

`C#CCC1=C(C)C(OC(=O)C2C(C=C(C)C)C2(C)C)CC1=O` (stereo unspecified): the call in assay [1], in assay [2], in assay [3] and in [6] was inactive. Moreover, the figures for the half-maximal activity concentration (AC50) (in assay [4]; in the assay with DIO3 (gene 1735)) were 2.64 µM (active) and 34.5 µM (active), respectively.

Regarding `CC(C)=CC1C(C(=O)OCN2C(=O)C3=C(CCCC3)C2=O)C1(C)C` (stereo unspecified), the outcome (in assay [1]; in [2]; in assay [3]; in [4]; in the assay with DIO3 (gene 1735); in assay [6]) was inactive. Moreover, the concentration at half-maximal activity (AC50) in assay [5] was 10 µM (active).

As to `CCOP(=S)(Oc1cnc(C(C)(C)C)nc1)OC(C)C` (stereo unspecified), the concentration at half-maximal activity (AC50) was 74.9 µM (active) and 9.65 µM (active) in assay [1]; 67.3 µM (active) and 9.31 µM (active) in [3]; 84.5 µM (active) and 23 µM (active) in assay [4]; 77.4 µM (active) and 20.6 µM (active) in assay [5]; 80.1 µM (active) and 25.9 µM (active) in assay [6]. The molecule was classed as inactive in assay [2] and in assay [7].

Take `CC[C@H](C)[C@H]1O[C@]2(C=C[C@@H]1C)C[C@@H]1C[C@@H](C/C=C(\C)[C@@H](O[C@H]3C[C@H](OC)[C@@H](O[C@H]4C[C@H](OC)[C@@H](NC)[C@H](C)O4)[C@H](C)O3)[C@@H](C)/C=C/C=C3\CO[C@@H]4[C@H](O)C(C)=C[C@@H](C(=O)O1)[C@]34O)O2`: the AC50 in assay [1] was 13 nM (active) and 2.69 nM (active); in [2], 5.01 nM (active) and 3.04 nM (active); in assay [3], 55.1 nM (active) and 5.93 nM (active); in assay [4] it was 0.517 µM (active); in the assay with DIO3 (gene 1735), 33.6 µM (active); in assay [8] it was 1.52 µM (active). The AC50 in assay [5] is 145 nM (active) and 0.883 nM (active); in [7] it was 20 µM (active); in assay [9] it was 1.12 µM (active); in assay [6], 0.656 µM (active). The outcome in [4] and in assay [7] was inactive.

For `CCOP(=O)(NC(C)C)Oc1ccc(SC)c(C)c1` (stereo unspecified), the AC50 is 21 µM (active) in [1]; 10.1 µM (active) in [2]; 61.4 µM (active) in [3]; 11.7 µM (active) in assay [4]; 51 µM (active) in assay [5]. The call in assay [1], in assay [2], in assay [3], in assay [4], in [5] and in assay [7] was inactive. For the same molecule, the call in assay [6] was inactive.

For the molecule `C[Si](Cn1cncn1)(c1ccc(F)cc1)c1ccc(F)cc1`, the AC50 in [1] was 5.85 µM (active); in assay [4], 20.1 µM (active); in [5], 22.5 µM (active). Further, the molecule was classed as inactive in assay [2], in assay [3], in [7] and in [6].

For `CSC1=N[C@@](C)(c2ccccc2)C(=O)N1Nc1ccccc1`, the molecule was called inactive in assay [1], in assay [2], in assay [3], in assay [4], in assay [8] and in [7]. Moreover, the molecule was classed as inactive in [9] and in [6]. In addition, the half-maximal activity concentration (AC50) in [5] is 15 µM (active).

Take `COP(=O)(NC(C)=O)SC` (stereo unspecified): the call in assay [1], in assay [2], in [3], in assay [4], in [5] and in assay [7] was inactive.
